# D3 ag: D3 dopamine receptor (human) agonism. P35462. D3R DiscoveRx beta-arrestin cells, luminescence, 90 min. max activation, %. 410,000 tested, 0.58% active; in the data active means max activation above about 30%
#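 Cells at 1500/well, incubated overnight, then treated with pinned compounds (dopamine as control) for 90 min at 37 degrees C. DiscoveRx reagent added for 30 - 60 minutes at room temperature; luminescence read.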
# DRD3 antagonist: D3 dopamine receptor (human) antagonism. max response, negative = inhibition, %. 360,000 tested, 2.5% active. P35462. AID 652054. D3R cells, DiscoveRx beta-arrestin luminescence, antagonist mode; stronger effect = lower value; in the data active means max response below about -50%; inconclusive means no clear call, values can overlap the other calls
#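 Cells plated overnight at 1500 cells/well, then exposed to library compounds with dopamine controls for 90 minutes at 37 degrees C. DiscoveRx reagent added for 30–60 minutes at room temperature; luminescence read, quantitative HTS format.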
# D1 antag: antagonists of human D1 dopamine receptor; AID 504652; activity change, negative = inhibition, % at 10 µM; P21728; 360,000 tested, 3.2% active; HEK293 TREx D1 cells, calcium flux, dopamine EC80; stronger effect = lower value; in the data active means activity change below about -30%
# Target sequence (P21728 whole entry, looked up): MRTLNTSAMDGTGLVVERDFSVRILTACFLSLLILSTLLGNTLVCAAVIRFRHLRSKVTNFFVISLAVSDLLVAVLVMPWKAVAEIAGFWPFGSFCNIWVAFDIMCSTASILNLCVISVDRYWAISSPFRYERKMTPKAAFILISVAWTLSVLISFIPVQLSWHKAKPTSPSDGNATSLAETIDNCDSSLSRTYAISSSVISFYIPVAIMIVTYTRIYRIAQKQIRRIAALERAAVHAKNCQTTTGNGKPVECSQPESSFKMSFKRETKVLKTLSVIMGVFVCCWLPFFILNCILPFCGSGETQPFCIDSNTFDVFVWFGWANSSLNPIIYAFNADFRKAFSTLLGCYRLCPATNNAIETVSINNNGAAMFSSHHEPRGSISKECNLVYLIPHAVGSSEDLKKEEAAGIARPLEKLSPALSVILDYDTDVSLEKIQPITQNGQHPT
#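 Allosteric or orthosteric antagonism assessed as attenuation of the calcium response to EC80 dopamine, added 180 s after compound, in induced HEK293 Trex D1 cells loaded with no-wash calcium dye.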
# D1 potentiator: human D1 dopamine receptor positive modulation. P21728. AID 504651. potentiation, % at 10 µM. 360,000 tested, 0.036% active. HEK293 TREx D1 cells, calcium flux, dopamine EC20 potentiation; in the data active means potentiation above about 30%
# D1 ag: activates the human D1 dopamine receptor. P21728. HEK293 T-REx D1 cells, calcium flux, agonist mode. activation, % at 2 µM. 360,000 tested, 1% active. AID 504660; in the data active means activation above about 30%
#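 Tetracycline-induced HEK293 TREx D1 cells, force-coupled to calcium signalling, were dye-loaded with a no-wash calcium kit. Compound was pin-added after a 10 s baseline. Fluorescence was read kinetically at 1 cycle/s for 180 s, with calcium rises flagged as agonism.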
# Hits are given with their value; - = inactive; ? = inconclusive; . = no result shown; ! = not confirmed by another sample. This is a sample that favours compounds with a hit; in the whole collection about 6% have one here.
SMILES,D3 ag,DRD3 antagonist,D1 antag,D1 potentiator,D1 ag
CC(=O)NCCOc1ccc(C(=O)O)cc1,-,-54.8,-,-,-
O=C1CC(N2CCN(c3cccc(C(F)(F)F)c3)CC2)C(=O)N1c1ccccc1F (stereo not drawn),-,-,-,-,-
Cc1ccc(C)c(NC(=O)CN2CCSc3ccc(S(=O)(=O)N4CCCC4)cc32)c1,-,.,-,-,-
CCCOc1ccc(N2C(=O)CC(N3CCC(O)(c4cccc(C(F)(F)F)c4)CC3)C2=O)cc1 (stereo not drawn),-,-,-32.4,-,-
Cc1cc(-c2ccc(C)c(S(=O)(=O)NCCCN3CCN(c4ccccc4F)CC3)c2)on1,-,-68.5,-67.4,-,-
CC(C)CNC(=O)COC(=O)c1n[nH]c2ccccc12,-,-,-51,-,-
C[N+](C)(C)CC(O)CC(=O)[O-] (stereo not drawn),-,.,.,.,.
O=C(N/N=C/c1cccs1)c1ccc2ccccc2c1,-,-,-,-,-
O=C(N/N=C/c1ccc(-c2ccccc2C(=O)O)o1)c1cccs1,-,-,-,-,-
Cc1ccc(CN2CCN(CCC(C)C)C(CCO)C2)s1 (stereo not drawn),-,?,-,-,-
CCc1ccc(/C=C/C(=O)c2cc(Br)ccc(=O)c2O)cc1,-,?,-,-,-
Cc1cccc(CSCCNC(=O)CN(c2ccccc2)S(=O)(=O)N(C)C)c1,-,.,-,-,-
COc1cccc(CNC(=O)CCC2CCCN(Cc3cc4ccccc4o3)C2)c1 (stereo not drawn),-,-70.9,-,-,-
O=C(Nc1cccc(Cl)c1)Nc1cccc(Cl)c1,-,-,-49.4,-,-
COc1ccc2nc(C)cc(N/N=C/c3cccc(OC)c3O)c2c1,-,-,-,-,-
Cc1cccc(NC(=O)CCN2CCCC(C)C2)c1 (stereo not drawn),-,-,-72,-,-
COc1cccc(N2CC(NC(=O)/C=C\c3ccc4c(c3)OCO4)CC2=O)c1 (stereo not drawn),-,.,.,-,-
CCC(Sc1nc(-c2ccccc2)[nH]c1S(=O)(=O)c1ccc(C)cc1)C(=O)O (stereo not drawn),-,.,-,-,-
O=C(O)C(Cc1ccccc1)n1cccc1 (stereo not drawn),-,-,-42,-,-
NNc1nc(-c2ccccc2Cl)nc2ccccc12,-,-92,-,-,-
C=CCn1c(=O)[nH]c2nc3cc(N=CN(C)C)c(C)cc3nc2c1=O,-,-,-,-,57
O=C(Nc1cccc(Cl)c1)N(CCN1CCOCC1)Cc1ccccc1F,-,-,.,-,-
CC(=O)N1c2ccccc2C(=O)C1N1CCN(c2ccc(F)cc2)CC1 (stereo not drawn),-,.,-45.7,-,-
CCOC(=O)CC(NC(=O)CCc1c(C)nc2c(-c3ccccc3)c(C)nn2c1C)c1ccc(OC(C)C)cc1 (stereo not drawn),36,.,-,-,-
O=C(NCCCN1CCOCC1)c1cccc(NC(=O)c2ccccc2)c1,-,-,.,.,.
SMILES,D3 ag,DRD3 antagonist,D1 antag,D1 potentiator,D1 ag
O=C(NNc1ccccn1)c1ccccc1CC[N+](=O)[O-],-,-,-44,-,-
COc1ccccc1NC(=O)NNC(=O)c1ccc2ccccc2c1O,-,-,-35.6,-,-
Cc1sc2nc(CSc3ccccc3)nc(N3CCN(C)CC3)c2c1C,-,-93.3,-41.7,-,-
Nc1ccc(S(=O)(=O)NN=CC=Cc2ccccc2[N+](=O)[O-])cc1,-,-65.2,.,.,.
COc1ccc([N+](=O)[O-])cc1NC(=O)Nc1cccc(Cl)c1,-,-,-40.6,-,-
Cc1c(NC(=O)c2cc([N+](=O)[O-])ccc2N2CCOCC2)cccc1-c1nc2ccccc2o1,-,.,-,-,-
COc1ccc(OCC(=O)Nc2cccc(-c3nc4ccccc4s3)c2C)cc1,-,.,-,-,35
Cc1n[nH]c(C)c1S(=O)(=O)N(CC(=O)NCc1ccccc1Cl)c1ccc(C(C)C)cc1,-,.,-,-,-
O=C(CCS(=O)(=O)c1cc2c(cc1Cl)NC(=O)CO2)NCCc1ccccc1,-,-,-,-,-
CCCOc1cccc(C(=O)N(Cc2ccccc2)C2CCS(=O)(=O)C2)c1 (stereo not drawn),-,-,-,-,-
CCCCOC(=O)C1[C@H]2C(=O)N(Cc3cccs3)C[C@]23C=C[C@H]1O3 (stereo partly drawn),-,-,-,-,-
CCC(C)(C)C1CCc2[nH]nc(C(=O)NCc3ccccn3)c2C1 (stereo not drawn),-,-,-,-,-
O=c1c(N=Nc2ccc(O)cc2)c(-c2ccccc2)[nH]n1-c1ccc([N+](=O)[O-])cc1,-,-70.3,-,-,-
CS(=O)(=O)NCCCNc1ccc(Cl)cc1[N+](=O)[O-],-,-50,-,-,-
COC(=O)c1c(SC)nc2ccccc2c1OCc1ccccc1Cl,-,.,-,-,-
Cc1c(CCO)c(=O)[nH]n1C(=O)c1ccc(F)cc1,-,-,-31,-,-
COc1ccc(Cl)cc1C(=O)NCCN(C)C,-,-71.8,-,-,-
COc1ccc(NCc2cc3ccc(OC)cc3n(CC(=O)Nc3cccc(OC)c3)c2=O)cc1,-,.,-,-,-
CN1CCN(c2nc(-c3ccc(Cl)cc3)nc3ccccc23)CC1,-,-60.7,-,-,-
CCN(CC)CCn1c(NCc2ccc(OC)cc2)nc2ccccc21,-,-67,-,-,-
CC(=O)c1ccccc1OCC(O)CN1CCN(c2ccccn2)CC1 (stereo not drawn),-,-,-,-,-
O=[S+]([O-])(c1ccc(-c2ccccc2)cc1)N1CCN([S+](=O)([O-])c2ccc3c(c2)OCCO3)CC1,.,.,-,-,-
COc1ccc2nc3oc(C(=O)N(C)c4ccc(Cl)cc4)cc3cc2c1,-,.,-,-,-
O=C(NCc1ccccc1Cl)c1ccc2c(c1)N(Cc1ccccc1)C(=O)c1ccccc1S2,-,.,-,-,-
Cc1cc(=O)[nH]c(SCCCOc2ccc(F)cc2)n1,-,-,-,-,-
SMILES,D3 ag,DRD3 antagonist,D1 antag,D1 potentiator,D1 ag
CC(=O)ON=C1C=CC(=C(C#N)c2ccccc2)C=C1,-,-105,.,.,.
COc1ccc(CSc2ccc(S(=O)(=O)N3CCCCC3)cn2)cc1F,-,-,-42,-,-
O=S(=O)(c1ccc(Br)s1)N1CCN(c2ncccn2)CC1,-,-79,-,-,-
COc1ccc(-c2cc3ccccc3n2CC(O)CN2CCCCC2)cc1 (stereo not drawn),-,-87,-,-,-
CCOC(=O)N1CCN(C(=O)c2ccc3[nH]c(C)c(C)c3c2)CC1,-,-,.,.,.
CCOC(=O)/C=C/c1cc(F)c(S(=O)(=O)N2CCN(S(=O)(=O)c3ccc4c(c3)OCCO4)CC2)cc1F,.,.,-,-,-
COc1ccc(C(=O)COC(=O)Cn2c(C)csc2=O)c(OC)c1,-,-,-33,-,-
O=C(NCCN1CCN(c2ccccc2)CC1)C1CCCN(S(=O)(=O)c2cnc[nH]2)C1 (stereo not drawn),-,-63.3,-,-,-
CC1CCc2c(sc(NC(=O)CN3CCN(C(=O)c4ccco4)CC3)c2C#N)C1 (stereo not drawn),-,-,-31,-,-
Nc1nc2ccc(OC(F)(F)F)cc2s1,-,-,-32!,-,-
